Inconclusive results are not listed. Entries that show only a call come without a potency. Calls of active or inactive are those of the source. The call rests on the fitted dose curve; in most records, active means well fitted cell-killing curve with a large enough effect; inconclusive means small, poorly fitted or top-dose-only effect, or effect the other way; inactive means flat fitted curve, though single readings scatter.
Potency means the concentration at half of the fitted maximal effect.

The assay concerns JEG-3. Nature of the assay: Primary qHTS to identify gynecologic anti-cancer compounds using libraries of approved drugs and bioactive compounds (AID 1345084). Further: nearly all actives have a fitted effect of over 55% in size. Particulars: Gynecologic cancer cell panel viability, ATPlite luminescence, 48 h; series mostly up to 57.5 µM. An outline of the steps:
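Measured: luminescence after ATPlite addition (15 min, RT). Exposure: 48 h, 37 C, 5% CO2.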
(In general: qHTS replaces the single test concentration by a dilution series.)
With `CCCC1(CCC)CCC2(CCN(CCCN(CC)CC)C2)CC1`, the Potency is 5.62 µM (active). On the same count and under the same terms, next, `Cc1ccc(O)cc1Nc1ccnc(Nc2cccc(C(N)=O)c2)n1`: “inactive”.

For `O=C(NCCCN1CCC2(CC1)OCc1ccccc12)[C@H]1CCCN1Cc1ccccc1`, the Potency entry was “inactive”. Still for that read-out and setting: next, `CC(C)c1cc(-c2ccc(F)c3ccccc23)nc(N)n1`: “inactive”; `CC(=O)OC1CC2(C)C(CCC(C)C23Cc2c(O)cc(CO)c(C=O)c2O3)C(C)(C)C1O` (stereo not drawn): “inactive”. On the same count and under the same terms, next, `CC(C)Oc1ccc(-c2cnc3c(-c4ccnc5ccccc45)cnn3c2)cc1`: “inactive”. Turning to `Cc1[nH]c(/C=C2\C(=O)Nc3cc(-c4ccccc4)ccc32)c(C)c1CCC(=O)O`, the Potency entry is “inactive”. On the same count and under the same terms, next, `CN(C)C(=O)NC1(c2ccccc2)CCN(CCC[C@]2(c3ccc(Cl)c(Cl)c3)CCCN(C(=O)c3ccccc3)C2)CC1`: “inactive”. For `CC(=O)N[C@H]1[C@H](O[C@H]2CC[C@@]3(C)C(CC[C@]4(C)C3CC=C3C5CC(C)(C)CC[C@]5(C(=O)O)C(O)C[C@]34C)C2(C)C)O[C@H](CO[C@@H]2O[C@H](C)[C@H](O)[C@H](O)[C@H]2O[C@@H]2OC[C@@H](O)[C@H](O)[C@H]2O)[C@@H](O)[C@@H]1O` (stereo partly drawn), the activity change, negative = cytotoxicity is -18.9% [at 11.6 µM] (inactive). For `Cc1cc(C)nc(SCC(=O)Nc2ncc(Cc3cccc4ccccc34)s2)n1`, the Potency entry was “inactive”. The same measure, in the same setting: to `COc1cccc(CN(C(=O)CC(C)(C)C)[C@H]2C[C@H](C(=O)N3CCNCC3)N(Cc3ccc4c(c3)OCO4)C2)c1` belongs “inactive”. For `Fc1ccc(N2CCN(CCC3OCCc4ccccc43)CC2)cc1` (stereo not drawn), the Potency result is “inactive”. Still for that read-out and setting: next, `O=C(NCc1ccccc1)c1ccc2c(=O)n(-c3cccc(C(F)(F)F)c3)c(=S)[nH]c2c1`: “inactive”.

Values taken from PubChem BioAssay (NCATS).
